Measured values taken from PubChem BioAssay (Tox21).
Inconclusive results are not listed. Entries that show only a call come without a potency. Activity calls are given as the source filed them. Calls come from the whole dose curve; as a rule, active = well fitted curve in the direction sought with a large enough effect in the repeat runs; inconclusive = weak or mixed curves; inactive = no such curve, though single readings can be large; an effect the other way counts as inactive or inconclusive.

assay: Caspase-3/7 induction in CHO-K1 cells by small molecules, qHTS cell viability counter screen (AID 1346979); details: CellTiter-Fluor fluorescence, 17 h; series mostly up to 92.4 µM; note: nearly all actives have a fitted effect of over 35% in size; note: potency is the fitted concentration of half-maximal effect
Outline: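 CellTiter-Fluor viability check, qHTS format: wild-type CHO-K1, 16hr compound treatment, 1hr reagent incubation, fluorescence read.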

Structure (SMILES)	Potency
CC(C)=CCCC(C)CC=O (stereo not drawn)	inactive
CCCCOC(=O)c1ccccc1C(=O)OCC(CC)CCCC (stereo not drawn)	inactive
CCN(CC)C(C)CN1c2ccccc2Sc2ccccc21 (stereo not drawn)	inactive
CC(O)C1CCCCC1 (stereo not drawn)	inactive
Cc1nc2ccccc2n1Cc1ccc(Cl)cc1	7.5 µM (active)
COCCCCCCCCOCCC[Si](C)(O[Si](C)(C)C)O[Si](C)(C)C	13.7 µM (active)
COCCO	inactive
C=C(C)C(=O)OCCN(C)C	inactive
CC(C)(C)c1ccc(S)cc1	inactive
Cc1ccccn1	inactive
N#Cc1c(F)cccc1F	inactive
S=C(S)NCCNC(=S)S	inactive
CC(=O)N(O)CCCCCNC(=O)CCC(=O)N(O)CCCCCNC(=O)CCC(=O)N(O)CCCCCN	inactive
O=S1(=O)c2cccc3cccc(c23)N1CCCN1CCN(c2ccc(F)cc2)CC1	inactive
C=CCCCCCC	inactive
O=C1CCCCCO1	inactive
CN(C)CC[C@@H](c1ccc(Br)cc1)c1ccccn1	inactive
FC(F)(F)C(F)(F)C(F)(F)C(F)(F)C(F)(F)C(F)(F)CCI	inactive
O=C(c1ccc(O)cc1)c1ccc(O)cc1	inactive
O=C(NS(=O)(=O)/C=C/c1cccs1)c1ccc(F)cc1Br	inactive
O=C(O)C1CCC(C(=O)O)CC1 (stereo not drawn)	inactive
CC(=O)OC/C=C/c1ccccc1	inactive
c1ccc(-c2nc[nH]c2-c2ccccc2)cc1	inactive
CN1CCC(OC(c2ccccc2)c2ccccc2)CC1	inactive
CC(=O)OCCc1ccccc1	inactive
Cc1ccc(C(C)c2ccc(C)c(C)c2)cc1C	inactive

assay: Caspase-3/7 induction in CHO-K1 cells by small molecules, qHTS assay (AID 1346980); details: CHO-K1 caspase-3/7 induction, Caspase-Glo luminescence, 17 h; series mostly up to 92.4 µM; note: nearly all actives have a fitted effect of over 15% in size
Outline: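 Wild-type CHO-K1 cells exposed to compounds for 17hr at 37 C, 5% CO2. Caspase-3/7 activity then measured by Caspase-Glo 3/7 luminescence after 30min at room temperature.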

Structure (SMILES)	Potency
O=C(CC(=O)c1ccccc1)c1ccccc1	inactive
CC(C)=CCCC(C)CC=O (stereo not drawn)	inactive
CN(c1nccc(=O)[nH]1)C1CCN(c2nc3ccccc3n2Cc2ccc(F)cc2)CC1	inactive
CC1(C)CCC(C)(C)c2cc(NC(=O)c3ccc(C(=O)O)cc3)ccc21	inactive
CCCCOC(=O)c1ccccc1C(=O)OCC(CC)CCCC (stereo not drawn)	inactive
O=C(c1ccccc1)c1ccc2n1CCC2C(=O)O (stereo not drawn)	inactive
CCN(CC)C(C)CN1c2ccccc2Sc2ccccc21 (stereo not drawn)	inactive
CC(O)C1CCCCC1 (stereo not drawn)	inactive
Cc1nc2ccccc2n1Cc1ccc(Cl)cc1	inactive
COCCCCCCCCOCCC[Si](C)(O[Si](C)(C)C)O[Si](C)(C)C	inactive
COCCO	inactive
CCOc1ccc2[nH]cc(C(=O)NCc3ccccc3)c(=O)c2n1	inactive
O=c1[nH]cnc2ccccc12	inactive
CN1CCN(C2=Nc3ccccc3Sc3ccc(Cl)cc32)CC1	inactive
CCC(C)N(C)C(=O)c1cc2ccccc2c(-c2ccccc2Cl)n1 (stereo not drawn)	inactive
N#Cc1c(F)cccc1F	inactive

Structure (SMILES)	Potency
S=C(S)NCCNC(=S)S	inactive
CN(C)CC/C=C1\c2ccccc2COc2ccccc21	inactive
CC(=O)N(O)CCCCCNC(=O)CCC(=O)N(O)CCCCCNC(=O)CCC(=O)N(O)CCCCCN	inactive
O=S1(=O)c2cccc3cccc(c23)N1CCCN1CCN(c2ccc(F)cc2)CC1	inactive
C=CCCCCCC	inactive
O=C1CCCCCO1	inactive
CN(C)CC[C@@H](c1ccc(Br)cc1)c1ccccn1	inactive
FC(F)(F)C(F)(F)C(F)(F)C(F)(F)C(F)(F)C(F)(F)CCI	inactive
O=C(c1ccc(O)cc1)c1ccc(O)cc1	inactive
O=C(O)C(c1ccc(Cl)cc1)c1ccc(Cl)cc1	inactive
O=C(NS(=O)(=O)/C=C/c1cccs1)c1ccc(F)cc1Br	inactive
CC(=O)OC/C=C/c1ccccc1	inactive
c1ccc(-c2nc[nH]c2-c2ccccc2)cc1	inactive
CN1CCC(OC(c2ccccc2)c2ccccc2)CC1	inactive
CC(=O)OCCc1ccccc1	inactive
Cc1ccc(C(C)c2ccc(C)c(C)c2)cc1C	inactive

assay: Caspase-3/7 induction in HepG2 cells by small molecules, qHTS cell viability counter screen (AID 1346981); details: CellTiter-Fluor fluorescence, 17 h; series mostly up to 92.4 µM; note: nearly all actives have a fitted effect of over 30% in size
Outline: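 Multiplexed with the caspase-3/7 assay: HepG2 cells, 16 hr compound treatment, CellTiter-Fluor viability detection by fluorescence.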

Structure (SMILES)	Potency
O=C(CC(=O)c1ccccc1)c1ccccc1	inactive
CC(C)=CCCC(C)CC=O (stereo not drawn)	inactive
CN(c1nccc(=O)[nH]1)C1CCN(c2nc3ccccc3n2Cc2ccc(F)cc2)CC1	inactive
CCCCOC(=O)c1ccccc1C(=O)OCC(CC)CCCC (stereo not drawn)	inactive
O=C(c1ccccc1)c1ccc2n1CCC2C(=O)O (stereo not drawn)	inactive
CCN(CC)C(C)CN1c2ccccc2Sc2ccccc21 (stereo not drawn)	inactive
O=C(Nc1ccccc1)OCC(CN1CCCCC1)OC(=O)Nc1ccccc1 (stereo not drawn)	inactive
CC(O)C1CCCCC1 (stereo not drawn)	inactive
Cc1nc2ccccc2n1Cc1ccc(Cl)cc1	inactive
CCCCCCOC(=O)CCC	inactive
COCCO	inactive
C=C(C)C(=O)OCCN(C)C	inactive
CC(C)(C)c1ccc(S)cc1	inactive
CCOc1ccc2[nH]cc(C(=O)NCc3ccccc3)c(=O)c2n1	inactive
O=c1[nH]cnc2ccccc12	inactive
CN1CCN(C2=Nc3ccccc3Sc3ccc(Cl)cc32)CC1	inactive
Cc1ccccn1	inactive
N#Cc1c(F)cccc1F	inactive

Structure (SMILES)	Potency
S=C(S)NCCNC(=S)S	inactive
CN(C)CC/C=C1\c2ccccc2COc2ccccc21	inactive
O=C(O)Cc1cc(I)c(Oc2ccc(O)c(I)c2)c(I)c1	inactive
CC(=O)N(O)CCCCCNC(=O)CCC(=O)N(O)CCCCCNC(=O)CCC(=O)N(O)CCCCCN	inactive
O=S1(=O)c2cccc3cccc(c23)N1CCCN1CCN(c2ccc(F)cc2)CC1	inactive
C=CCCCCCC	inactive
O=C1CCCCCO1	inactive
CN(C)CC[C@@H](c1ccc(Br)cc1)c1ccccn1	inactive
FC(F)(F)C(F)(F)C(F)(F)C(F)(F)C(F)(F)C(F)(F)CCI	inactive
O=C(c1ccc(O)cc1)c1ccc(O)cc1	inactive
O=C(O)C(c1ccc(Cl)cc1)c1ccc(Cl)cc1	inactive
O=C(O)C1CCC(C(=O)O)CC1 (stereo not drawn)	inactive
CC(=O)OC/C=C/c1ccccc1	inactive
c1ccc(-c2nc[nH]c2-c2ccccc2)cc1	inactive
CN1CCC(OC(c2ccccc2)c2ccccc2)CC1	inactive
CC(=O)OCCc1ccccc1	inactive
Cc1ccc(C(C)c2ccc(C)c(C)c2)cc1C	inactive
